Assay outcomes: PubChem, Sanford-Burnham Center for Chemical Genomics
Hits are enriched below; roughly 4% of the tested compounds scored in any of these assays.
TROY NFkB inh: inhibitors of TROY-dependent NF-kB signaling; inhibition, % at 10 µM; AID 1347056; Q293 LMP1-TROYcd NF-kB luciferase reporter, 4 h; 360,000 compounds, 0.98% hits;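 active = compounds whose plate-normalised and pattern-corrected inhibition of the luciferase reporter signal at the single screening dose is 50% or more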
CF NFkB inh: cystic fibrosis NF-kB activation inhibition. KKLEB NF-kB-GFP reporter, PAF-induced, GFP fluorescence overnight. inhibition, % at 5 µM. 360,000 compounds, 0.86% hits;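 active = at least 50% inhibition at 5 µM, scaled per plate between neutral and stimulator controls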;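 note: PAF is a Pseudomonas aeruginosa culture filtrate used as stimulus; plate controls were PAF-stimulated DMSO wells for no effect and unstimulated DMSO wells for full effect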
HIF-2a inh: blocks HIF-2a reporter activity | 786-0 RCC cells HIF-2a reporter, luciferase luminescence, overnight | inhibition, % at 18.8 µM | 360,000 compounds, 0.72% hits | AID 624352;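 active = inhibition of the luminescence signal of 40% or more relative to plate controls, in a single-dose primary screen at 18.75 µM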
TWEAK-Fn14 inh: blocks TWEAK-Fn14 interaction in a reporter cell assay. inhibition, % at 10 µM. TWEAK-stimulated Fn14 reporter cells, luciferase luminescence, 8 h. AID 1159606. 360,000 compounds, 2% hits; in the data active = inhibition above about 50%
KKLEB cytotox: counter-screen for CF NF-kB inhibitors: cytotoxicity | KKLEB CF airway cells viability, ATPlite luminescence, overnight; active compounds read low; cells stimulated with P. aeruginosa culture filtrate | activity change (cytotoxicity), % at 5 µM | 360,000 compounds, 0.36% hits;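 active = corrected activity change at or below -50% at 5 µM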
Peg3 promoter: reduces Peg3 promoter-driven luciferase expression in HeLa | HeLa PEG-Prom luciferase reporter, luminescence, overnight | inhibition, % at 20 µM | 360,000 compounds, 1.7% hits;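 active = inhibition of at least 50% at 20 µM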
Numbers without * were called inactive; . = no result given.

SMILES | TROY NFkB inh | CF NFkB inh | HIF-2a inh | TWEAK-Fn14 inh | KKLEB cytotox | Peg3 promoter
CCc1ccc(-c2nc(NC(=O)c3ccc(OCC(=O)Nc4ccc(F)cc4)c(OC)c3)sc2C)cc1 | -5.0 | -12.4 | 7.8 | -32.7 | 0.0 | 11.4
Cc1ccn2c(NCc3ccccc3)c(-c3cccc(SC4CCCCC4)c3)nc2c1 | -36.9 | 14.8 | -63.6 | -26.7 | 0.2 | -45.9
Cc1ccc(NC(=O)CSc2nc3ccccc3c(=O)n2Cc2cccs2)cc1 | -3.2 | 47.6 | -32.0 | -17.5 | -52.4* | -3.2
CC(C)c1ccc(-c2nnn(CCC(=O)O)n2)cc1 | 47.8 | -9.6 | 88.9* | 87.2* | 3.4 | 30.9
Cc1ccc(Nc2nc(N)c3ccccc3n2)cc1C | 26.5 | -3.1 | -26.4 | 68.4* | -54.4* | -19.8
Cc1ccc(C)n1-n1c(C)nc2sc(-c3ccccc3)cc2c1=O | 5.4 | 6.0 | -125.4 | 69.1* | -10.4 | -100.2
COc1ccc(-c2sc3cc4c(cc3c2C#Cc2cncn2C)OCO4)cc1 | -10.9 | -57.8 | -21.0 | -18.2 | -2.6 | 26.3
CN(C)CCCN(C(=O)CCc1ccccc1)c1nc2ccc(F)cc2s1 | -11.5 | 2.7 | -3.0 | -4.4 | 5.4 | -2.2
CC(C)C(=O)NC(=S)Nc1c(Cl)ccc2nsnc12 | -7.9 | -1.6 | -1.5 | -3.5 | 7.0 | -6.0
COc1cccc(CNCc2cc(OC)cc(OC)c2)c1 | 10.4 | 13.8 | 8.7 | -10.7 | -10.4 | 5.3
CCc1ccc(C2=NN(CCC(=O)NC(C)c3ccc4c(c3)OCCO4)C(=O)CC2)cc1 (stereo not given) | 5.9 | 6.8 | 17.7 | -6.2 | 4.0 | 0.6
CCOc1ccc(NC(=O)CN(C)C(=O)c2ccncc2)cc1OCC | 5.0 | 10.7 | 5.4 | 68.4* | 10.3 | 6.9
O=C(COc1ccccc1Cl)Nc1nc(-c2ccncc2)cs1 | 36.5 | 0.7 | -26.6 | 52.9* | -15.9 | -11.4
CC(C)(C)OC(=O)NCc1ccc(CNC(=O)c2[nH]cnc2C(=O)Nc2ccccc2F)cc1 | 40.0 | 18.4 | 2.5 | 54.4* | -6.5 | 39.3
O=C(CSc1nnc(SCc2ccccc2Cl)s1)N/N=C/c1c[nH]c2ccccc12 | 23.4 | 18.0 | -134.2 | 64.2* | -2.9 | -71.5
COc1ccc(CNC(=O)c2cccc3c(-c4ccc(F)c(F)c4)coc23)cc1OC | 45.1 | -33.7 | -0.3 | 64.2* | 5.1 | 19.2
NC(=O)c1ccsc1NC(=O)c1ccc2c(c1)CCCC2 | 19.7 | -17.4 | -157.9 | 48.5 | -57.7* | -125.4
Cc1ccc(S(=O)(=O)ON2C(=O)c3cccc4cccc(c34)C2=O)cc1 | 24.5 | -11.3 | -0.7 | -1.5 | 3.9 | 13.3
Cc1ccc2nc(-c3cccc(SC4CCCCC4)c3)c(NCc3ccccc3)n2c1 | -18.2 | 38.8 | -45.3 | 17.0 | -8.6 | 67.5*
O=C1/C(=C/c2ccccc2)CN(C(=O)CCN2CCOCC2)C/C1=C\c1ccccc1 | 22.1 | 89.8* | 84.9* | 100.4* | 8.9 | 96.1*
O=C(c1ccco1)N(CCCN1CCOCC1)c1nc(-c2ccc(Cl)cc2)cs1 | -4.3 | 5.2 | -8.8 | -0.1 | -16.7 | 23.6
O=C(NCCc1cccs1)c1ccc(Cl)c(Cl)c1 | -64.9 | -20.4 | -299.3 | -1.3 | 13.8 | -340.5
COc1ccc2nc(NC(=O)C3CCN(S(=O)(=O)c4cccs4)CC3)sc2c1 | 54.3* | 20.5 | 6.4 | 55.0* | -9.6 | 18.6
Clc1ccc2c(N/N=C/c3cccc(Br)c3)ccnc2c1 | -18.0 | -34.3 | -82.0 | -60.2 | -17.1 | 76.1*
COc1ccccc1CN(C)C(=O)CN1CCN(S(=O)(=O)c2ccc3c(c2)OCCCO3)CC1 | -7.7 | -6.7 | 7.8 | 4.0 | -0.9 | 11.3
SMILES | TROY NFkB inh | CF NFkB inh | HIF-2a inh | TWEAK-Fn14 inh | KKLEB cytotox | Peg3 promoter
CC(C)OC(=O)N(C)C[C@@H]1OCc2cnnn2CCCC(=O)N([C@@H](C)CO)C[C@H]1C | -15.6 | -5.0 | 4.0 | 10.9 | 7.8 | -21.8
CC(C)C(=O)N1CCN(c2ccc(NC(=O)c3ccc4c(c3)OCCO4)cc2Cl)CC1 | 61.1* | 7.7 | -147.1 | 82.3* | -6.9 | 33.2
CCN(CC)S(=O)(=O)c1ccc(Cl)c(NC(=O)COC(=O)c2cc(-c3ccccc3Cl)nc3ccccc23)c1 | 94.8* | 0.2 | 13.7 | 109.8* | 1.6 | -4.4
CCNc1nc(NCC)nc(OCCOC(=O)COc2ccc(Cl)cc2Cl)n1 | . | 3.3 | 5.7 | 86.2* | -6.2 | 2.1
C/C(=N\OCC(=O)OCC(=O)NC(=O)c1ccccc1)c1ccc2c(c1)OCO2 | -1.2 | 3.9 | 4.5 | 10.8 | 3.5 | -5.2
O=C(NCCn1cc(SCc2ccc(F)cc2)c2ccccc21)c1ccccc1F | 27.7 | 9.2 | -23.2 | 51.1* | -2.2 | 23.1
CC(C)OCCCn1c(SCC(=O)N2CCc3ccccc32)nc2ccccc2c1=O | 24.4 | 5.4 | 12.7 | 91.5* | -10.1 | 23.4
O=C(Nc1ncccc1O)c1ccc(S(=O)(=O)Nc2ccccc2)cc1 | 16.2 | -13.2 | -67.8 | -91.3 | -7.7 | -11.5
CCc1ccccc1N(C(=O)CNC(=O)c1ccco1)C(C(=O)NC1CCCC1)c1cccnc1 (stereo not given) | -14.2 | -3.0 | 13.8 | 11.7 | 0.6 | -6.3
C[C@H]1CN([C@@H](C)CO)C(=O)Cc2cc(NS(=O)(=O)c3cn(C)cn3)ccc2O[C@@H]1CN(C)C(=O)Nc1ccc(F)cc1 | 13.2 | 10.1 | 1.1 | 2.1 | 3.1 | 12.3
CC(SC(C)C(=O)NN=Cc1cccc(Cl)c1)C(=O)NN=Cc1cccc(Cl)c1 (stereo not given) | 13.5 | -7.3 | 5.7 | -4.9 | 11.1 | 98.9*
CN(C)c1ccc(/C=N/N=C2/NC(=O)/C(=C/c3ccc([N+](=O)[O-])cc3)S2)cc1 | 32.8 | 19.7 | -0.4 | 59.6* | -22.8 | -139.6
Cc1ccc(C(=O)Nc2c(C)n(C)n(-c3ccccc3)c2=O)cc1 | 8.3 | -6.2 | 21.9 | 0.5 | 13.3 | 6.8
O=C(NCc1cc(Cl)cc(Cl)c1)c1ccc2nc([C@@H]3O[C@H](CO)[C@@H](O)[C@H]3O)[nH]c2c1 | -3.8 | -9.4 | -2.6 | 0.5 | -2.5 | -9.2
NCCNc1cc(N2CCCC2)ccc1[N+](=O)[O-] | -8.2 | -4.5 | 6.9 | 0.2 | 4.8 | 13.5
